Article PMC12136788
Where a chain is given by its changes, count along the chain named. In all, about 24,000 sequences were measured (“enrichment r”: median about 0.99, highest 2% from about 3.7 on). The entries come from a sample that favours the highest values as a whole.

B1: chr10:70525781:70525782:+_ENSG00000060339_ENST00000535016|hu_hu|motif|central (ssRNA)
RNA: GGGAGUUCUACAGUCCGACGAUCUGAAUGUUCUUUAUUAUCCUCUAAUCUGUAGUCCAAUAGGACACUCAAAGACAUGAUGCGGCAAUCAAACUUGCCACUUUUUGCAGCCCAAUUUGGAUGUACAAUGAUGGCCGGUUCAUCCAACAGAGGAUUGAGCAUCA
B2: chr20:57415074:57415075:+_ENSG00000087460_ENST00000313949|hu_hu|motif|central (ssRNA)
RNA: GGGAGUUCUACAGUCCGACGAUCUCUGCAGAGAGUGGCUCCGAAGCACAUUGGCUGCUGGAGCCGGGAAAGGUACACCCGGUGAGGUGAGAAGCUGGCCCGGAGGUCCCAGCCUCACCUCCUUGUGAGGAGAAAAAGGGAAGCCAACAGAGGAUUGAGCAUCA
B3: chr17:23874276:23874277:-_ENSMUSG00000023909_ENSMUST00000024702|mus_mus|motif|central (ssRNA)
RNA: GGGAGUUCUACAGUCCGACGAUCAGAGACUCUCACAGGUUAAACAGGGUAAAUUGGGAAAAAAAAAAAUGGUUUCCUUCGGAUGACAGCAAAACAAUGCCCAGGAGGGAAGAUGGCAAGGAAAGUGGAAGCUGGGGUUUGAAGCAACAGAGGAUUGAGCAUCA
B4: chr17:23874276:23874277:-_ENSMUSG00000023909_ENSMUST00000024702|mus_mus|FALSE|FALSE (ssRNA)
RNA: B3 RNA with G80U, G81A
B5: chrX:7396663:7396664:+_ENSMUSG00000031153_ENSMUST00000132456|mus_mus|motif|central (ssRNA)
RNA: GGGAGUUCUACAGUCCGACGAUCGCAAGGGCAUACAUGGAUGGAUCAGUGGGCAGAGGGACAGAUGGCAGACUGAUGGGCGGACCUGGGAAGUUGAUUGGAGGGUAAAAGAGGUGAACACAAAAGGGCGGUAGAUGACUGGAACAACAGAGGAUUGAGCAUCA
B6: chr17:23874276:23874277:-_ENSMUSG00000023909_ENSMUST00000024702|mus_hu|FALSE|FALSE (ssRNA)
RNA: GGGAGUUCUACAGUCCGACGAUCUCUAACCCCACAGGUCACAGAGGGUAAAGAGGUCCCAAGAGGGAAAGGUUUCCUUCCAGCUGACACAGUAAAAUAGGAGCUUGGAGGGAAAAGGCAGGGAAGGAAGUUGGAGCGCCACGGCAACAGAGGAUUGAGCAUCA
B7: chr18:38611996:38611997:+_ENSMUSG00000024425_ENSMUST00000025293|mus_mus|FALSE|FALSE (ssRNA)
RNA: GGGAGUUCUACAGUCCGACGAUCAAGACCAAAUCCUGAGAUGGCCCCAUACCUUCCCGCAGCUGAGGUGGUCAGGCAAAAAGACAAGAAAAACCCAAUCCAGUUGAAGAGGAAUGCCAUGAAAAAAGUUAACAUAAAAAUCCCCAACAGAGGAUUGAGCAUCA
B8: chr1:220276048:220276049:+_ENSG00000067704_ENST00000302637|hu_hu|hu_hu_hu_mus_True|1_108 (ssRNA)
RNA: GGGAGUUCUACAGUCCGACGAUCGCAAACAGCUUCAUUGGCGGGAAUUGUCCAAGGCUGGGUGGUCCAAACUAAAACGCUAACAGGGGAUGAGGCAUCUGUAAGAGACUCCAACUUCGGAGGAGGUCUCAGGAGGGGAAAUUUCAACAGAGGAUUGAGCAUCA
B9: chr7:112757510:112757511:-_ENSG00000214194_ENST00000397764|hu_mus|FALSE|FALSE (ssRNA)
RNA: GGGAGUUCUACAGUCCGACGAUCCUUUCUUGCGUAUAUCCCCAAGCAAGCACAGAUGCCGGUAAUGCUGAGAACCACACCUAAUAAGAGUGCAAUCGCGUCUCCAGCUUCCACUGCUUCAACAACAGGCAGGAUCAAAAGCAGCAACAGAGGAUUGAGCAUCA
B10: chr9:49312907:49312908:-_ENSMUSG00000039542_ENSMUST00000166811|mus_hu|motif|central (ssRNA)
RNA: GGGAGUUCUACAGUCCGACGAUCAGCUGCAAUUUGGCAUUCGUCCUAUAAAAUAAGAGUCUACGUGGGAAUUGAAUUCAGCGGGAAAGGGUGACACACUUUGCAUACUGAACAAAUACAAAGUGAACAGAAAUUAUAACUUAUCAACAGAGGAUUGAGCAUCA
B11: chr6:168291551:168291552:+_ENSG00000130396_ENST00000400822|hu_hu|motif|central (ssRNA)
RNA: GGGAGUUCUACAGUCCGACGAUCGUGUUUCUUGGUUUUCUUUGGGAUGUGGUCUGGUGGCCUCCUCUUCAACUGAAAGACGGAAAUCCCUUUGUCACUUGGCCAUUCCCUGAAGAUUUGUAAAGGACACUCAUCAUCAUCAAGCAACAGAGGAUUGAGCAUCA
B12: 19737984_19738104_982_3pUTR_ENSG00000105849_ENST00000222567|human|control|control (ssRNA)
RNA: GGGAGUUCUACAGUCCGACGAUCGGUGGGGUAAAUUCGGCCUCUUCACUGUGUUUUCUUUUCUUUUUUUUCUUUUUAUGGUCACUUUGGUAACCACUGGAGUCACUGCCUUGGAAAACAGGGUCCUGGUCCUGAACUUCCUGGCAACAGAGGAUUGAGCAUCA
B13: chr1:220276048:220276049:+_ENSG00000067704_ENST00000302637|hu_hu|hu_hu_hu_mus_True|18_78 (ssRNA)
RNA: GGGAGUUCUACAGUCCGACGAUCGCAAAUUGCCUGGUUGGCGGGAAUUGUCCAAGGUUGUGUGGUCCAAACUAAAACGCUAACAGGGGAUGAGGCAUCUGUAAGAGACUCCAACUUUGGAGAAGGCCUCAGGAGGGGGAAUCUCAACAGAGGAUUGAGCAUCA
B14: chr5:143664956:143664957:-_ENSMUSG00000029580_ENSMUST00000100497|mus_mus|FALSE|FALSE (ssRNA)
RNA: GGGAGUUCUACAGUCCGACGAUCAUACAUCAAGUUGGGGGGACAAAAAAAAGGGAGGCCUCAGACCUGGGCCAUUCAGAAAUUAAAAACAAAAAUGAAGUAUUAAGGCGGAAGAUUUAAAAAAAUUUUUGCAGUACAUAAUUUCAACAGAGGAUUGAGCAUCA
B15: chr10:35314101:35314102:-_ENSG00000108094_ENST00000537177|hu_hu|FALSE|FALSE (ssRNA)
RNA: GGGAGUUCUACAGUCCGACGAUCUUCACCUGUACACAGAUAAUGUAACCAUGUAAGUUUCCUUCCACUGAAAUGUUGGCUAUAAAAUAAUUCAAACAUCUGUACACUUUUUUCUAAUUCCUGGGGAAUUGCAAACGUAGAUGACAACAGAGGAUUGAGCAUCA
B16: chr16:75327710:75327711:-_ENSG00000153774_ENST00000283882|hu_hu|FALSE|FALSE (ssRNA)
RNA: GGGAGUUCUACAGUCCGACGAUCAUUUAAGGACAAAUUUUUAAAAGUAAAGUGAAUGAAACCAUUUGUGAUUAAGAUACAUAGACAGAACUUCAAUGUAGAAAAAAAAAAGACCUUGCUGGGAAACAGAUGAUGAGAAACACUCAACAGAGGAUUGAGCAUCA
B17: chr14:102368134:102368135:+_ENSG00000078304_ENST00000445439|hu_hu|hu_hu_hu_mus_True|48_68 (ssRNA)
RNA: GGGAGUUCUACAGUCCGACGAUCAAGAGGCUCCAUGAUCUUCACAAACUCUGAUGGUUCAAUUACAUCUAAAAUCUCUUCUAAUUCGUUUAAGAACAUUACUUCUUUUGGACUGUGAGUCUUUGGCCAGUAUUUGAGAAGUGCCAACAGAGGAUUGAGCAUCA
B18: chr5:143664956:143664957:-_ENSMUSG00000029580_ENSMUST00000100497|mus_hu|FALSE|FALSE (ssRNA)
RNA: GGGAGUUCUACAGUCCGACGAUCUCUCAAGUUGGGGGACAAAAAAGGGGGAAGGGGGGGCACGAAGGCUCAUCAUUCAAAAUAAAACAAAAUAAAAAAGUAUUAAGGCGAAGAUUAAAAAAAUUUUGCAUUACAUAAUUUACACAACAGAGGAUUGAGCAUCA
B19: chr6:114281168:114281169:-_ENSG00000196591_ENST00000368632|hu_hu|hu_hu_hu_mus_True|8_98 (ssRNA)
RNA: GGGAGUUCUACAGUCCGACGAUCUUCCAUUUUUCGGUAUAAGCCAUAAUUUAGCAGCAAGUUAUGAGUCAUCCGGAUUCUAUGAGGCUUCAUGGGAUGACCCUGGCCAUAAUAAUAAUUGCCAAUAUCACAGAUUCAGUAGUACAACAGAGGAUUGAGCAUCA
B20: chr19:58207738:58207739:+_ENSMUSG00000054843_ENSMUST00000077282|mus_mus|motif|central (ssRNA)
RNA: GGGAGUUCUACAGUCCGACGAUCUAAUUGGCCACAGAGUUAACAGUAGUGUGUGACAUUGCAUUAAUUCCAUAAUUAUCGGAAAUUCAAAAAUUUUAAAGUUUUAAGAACCUGGGGGAUUCACAGUGGAUGAGGCCUGACAGCCAACAGAGGAUUGAGCAUCA
B21: chr14:102368134:102368135:+_ENSG00000078304_ENST00000445439|hu_hu|hu_hu_hu_mus_True|68_88 (ssRNA)
RNA: B17 RNA with C48U, G87A
B22: chr4:144460044:144460045:+_ENSG00000153147_ENST00000283131|hu_mus|hu_hu_hu_mus_False|98_98 (ssRNA)
RNA: GGGAGUUCUACAGUCCGACGAUCACGGUCCAUAGCCUGAAGAUCUACUUGCGGAUUCCAAUCUGAGUCAUAUAAAAUGACUACAUCAGCAGUUGCAAGAUUGAUGCCCAGACCACCAGCACGUGUGCUUAGCAUAAAUACAAACAACAGAGGAUUGAGCAUCA

These binders were tested against T1, UNK ZnF1-3 (human, UniProt Q9C0B0 31-174) (assay: nsRBNS (natural sequence RNA bind-n-seq); RBNS binding buffer (assumed for nsRBNS): 25 mM Tris pH 7.5, 150 mM KCl, 3 mM MgCl2, 0.01% Triton X-100, 500 ug/ml BSA, 20 U/ml SUPERase-In, 4 C; UNK is unkempt and MSI1 is Musashi-1; names of the RNAs are library labels; protein concentration not given here; high values mean tight binding).
T1 sequence: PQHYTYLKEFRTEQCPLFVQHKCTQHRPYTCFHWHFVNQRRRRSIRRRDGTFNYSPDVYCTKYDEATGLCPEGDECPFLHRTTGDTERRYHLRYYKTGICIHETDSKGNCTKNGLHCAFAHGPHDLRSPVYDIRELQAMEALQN
Work on B1 yielded a binding signal of 0.442 enrichment R.
Binder B2 has a binding signal of 0.876 enrichment R.
For B3, the binding signal was 4.06 enrichment R.
Binder B4 has a binding signal of 4.07 enrichment R.
In the case of B5, the binding signal is reported as 2.58 enrichment R.
With B6 the binding signal was 1.43 enrichment R.
B7 showed a binding signal of 2.06 enrichment R.
B8 showed a binding signal of 1.61 enrichment R.
B9 gave a binding signal of 1.38 enrichment R.
For B10, the binding signal was 3.41 enrichment R.
With B11 the binding signal was 0.53 enrichment R.
B12 showed a binding signal of 0.463 enrichment R.
Work on B13 yielded a binding signal of 2.05 enrichment R.
With B14 the binding signal was 6.75 enrichment R.
B15 showed a binding signal of 1.11 enrichment R.
In the case of B16, the binding signal is reported as 1.71 enrichment R.
B17 showed a binding signal of 0.708 enrichment R.
With B18 the binding signal was 8.16 enrichment R.
For B19, the binding signal was 0.99 enrichment R.
In the case of B20, the binding signal is reported as 4.11 enrichment R.
B21 was tested, and the binding signal was 0.758 enrichment R.
B22 showed a binding signal of 1.14 enrichment R.
